# From PubChem BioAssay (NCI)
# This is part of a sample that, as a whole, favours compounds with a hit. Of some 83,000 tested, about 20% had one in any assay.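 Results are percent growth after 48 hours of single-concentration exposure. 100 means growth as in untreated cells, lower positive values show inhibition; negative values down to -100 show cell death.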 Active and inactive are the calls of the source. The calls were made as follows: active = growth percent below 10; inactive = the rest.
# Tested on: HL-60(TB) leukemia
# Experiment: NCI-60 one-dose screen, 48 h (100 = growth as untreated, 0 = no growth, -100 = all killed)
# Conditions: 10 µM unless noted
row,SMILES,growth
1,CN(C)CCCn1c2c(c3ccc(-c4ccn[nH]4)cc3c1=O)C(=O)c1ccccc1-2,-7.99% (active)
2,Cc1cc(N2CCN(C)CC2)nc(N(CCNc2ccnc3cc(Cl)ccc23)Cc2ccco2)n1,8.29% (active)
3,COc1ccc(-c2cc(-c3ccccc3)nc(SCCCCCC(=O)NO)n2)cc1,-26.2% (active)
4,CCN(CC)CCn1c2ccc(OC)cc2c2sc3cc(O)ccc3c(=O)c21,31% (inactive)
5,CC(C)(C)c1ccc(Cn2c(-c3nonc3N)nc3ccccc32)cc1,51.4% (inactive)
6,COC(=O)[C@H]1CCCN1C(=O)[C@H]1CCCN1C(=O)[C@H](Cc1c[nH]c2ccccc12)NC(=S)Nc1cc(C(F)(F)F)cc(C(F)(F)F)c1,53.4% (inactive)
7,CC(=O)O[C@H]1CC2CCC3C(CC[C@@]4(C)C3C[C@H]([N+]3(C)CCCCC3)[C@@H]4OC(C)=O)[C@@]2(C)C[C@@H]1N1CCCCC1 (stereo not given in full),107% (inactive)
8,Cc1ccc(NC(=O)c2sc3nc4c(cc3c2N)C(=O)CCC4)cc1,110% (inactive)
9,COc1cc(-c2csc(NC(=O)c3cc(F)cc(C(F)(F)F)c3)n2)cc(OC)c1OC,14% (inactive)
10,CCOC(=O)NC(=S)n1oc(=O)c2ccccc21,104% (inactive)
11,COc1cc(C2C3=C(COC3=O)Nc3c2ccc2c3CCCC2)cc2c1OCO2 (stereo not given),-6.76% (active)
12,NC(=NCCCOc1ccc(F)cc1)Nc1ccc(Cl)c(Cl)c1,48.2% (inactive)
13,COc1ccc(S(=O)(=O)Oc2ccc(-c3sc4cc(OS(=O)(=O)c5ccc(OC)cc5)ccc4c3C(=O)c3ccc(OCCN4CCCCC4)cc3)cc2)cc1,91.1% (inactive)
14,COc1c2occc2c(OC)c2c(=O)c(-c3cc(-c4ccc(F)cc4)c(C#N)c(N)n3)c(C)oc12,54.7% (inactive)
15,CCCCC(NC(=O)CN1C(=O)/C(=C/C(C)=C/c2ccccc2)SC1=S)C(=O)O (stereo not given),113% (inactive)
16,O=c1ccc2c(ccc3ncccc32)o1,88.8% (inactive)
17,CNC(=O)c1cc(Oc2ccc3nc(NC(=O)c4cc(C(F)(F)F)cc(C(F)(F)F)c4)sc3c2)ccn1,-12.8% (active)
18,Clc1cc(Cl)c(Cl)nn1,69.7% (inactive)
19,Cn1cc(-c2noc(C(=O)c3cn(C)c4ncccc34)n2)c2ccccc21,98.6% (inactive)
20,COc1ccc2nc(SCC(=O)Nc3ccccc3C)[nH]c2c1,100% (inactive)

row,SMILES,growth
1,O=C(c1ccccc1)N(C(=S)NCCc1ccc(Cl)cc1)c1ccccc1,54.4% (inactive)
2,C[C@@H](Oc1cc(-c2cnn(C3CC4(CNC4)C3)c2)cnc1N)c1c(Cl)ccc(F)c1Cl,-1.19% (active)
3,COC1OC(C(O)C(O)CO)C(O)C(O)C1O (stereo not given),108% (inactive)
4,NNC(=O)C1CC2c3ccccc3C1c1ccccc12 (stereo not given),113% (inactive)
5,Cn1cnc([N+](=O)[O-])c1S(=O)(=O)Oc1ccccc1,54.3% (inactive)
6,CC(=O)O[C@H]1C[C@@H]2C(C)(C)C(=O)CC[C@@]2(C)c2ccc(C(C)C)cc21,99.2% (inactive)
7,Cc1ccccc1/C=C/C(=O)c1cccc(OCCCCOc2cccc(C(=O)/C=C/c3ccccc3C)c2)c1,81.8% (inactive)
8,Nc1nc(SCc2cccnc2)c2ncn(C3OC(CO)C(O)C3O)c2n1 (stereo not given),103% (inactive)
9,Cc1cccc(-c2cn3ccnc3c(-c3ccc4ncn(Cc5ccccc5)c4c3)n2)c1,81.8% (inactive)
10,CCCCCCCCOC(=O)C(C)OC(=O)OCCOCCOC(=O)OC(C)C(=O)OCCCCCCCC (stereo not given),108% (inactive)
11,COc1ccc(-c2cc(C(=O)Nc3ccc(Br)cc3)nc3[nH]c(=O)sc23)cc1,25.5% (inactive)
12,COc1ccc(-c2nc3c(c(-c4ccc(Cl)cc4)nn3-c3ccccc3)c(-c3ccccc3)c2C#N)cc1,114% (inactive)
13,CC1(C)CC(=O)c2c(nn(-c3ccc(Br)cc3)c2-c2cn(-c3ccccc3)nc2-c2cccnc2)C1,92.1% (inactive)
14,CCCC[C@@H](C=O)NC(=O)[C@H](CC(C)C)NC(=O)[C@H](CC(C)C)NC(=O)OCc1ccccc1,-30.1% (active)
15,Cc1ccc(C(=O)c2ccc(CC(=O)N/N=C/c3ccccc3O)n2C)cc1,87% (inactive)
16,CCCc1cc(=O)n2c(C(=O)Nc3ccc(F)cc3)c(C(=O)Nc3ccc(F)cc3)sc2n1,106% [30 µM] (inactive)
17,CC1CCC(C(C)C)C(NNC(N)=O)C1 (stereo not given),108% (inactive)
18,Cn1c(Nc2ccc(C(F)(F)F)cc2)nc2cc(Oc3ccnc(-c4ncc(C(F)(F)F)[nH]4)c3)ccc21,30.3% (inactive)
19,O=C1/C(=C/c2ccc([N+](=O)[O-])cc2)CN(C(=O)CCN2CCC(=NO)CC2)C/C1=C\c1ccc([N+](=O)[O-])cc1,2.62% (active)
20,Cc1ccccc1-n1nnc(C(=O)Nc2nc3ccc(F)cc3s2)c1C,1.12% (active)
